Reference: the supplement of paper PMC10849652
Targets with a hit are over-represented here; the source holds about 7,900 in all. About 0.6% of all pairs of compound and target were hits.

Experiments:
Assay in all cases: log2 fold change, soluble protein after heating vs DMSO (PISA); higher = thermal stabilisation; K562 cells, 10 uM, 30 min; active = over 0.2 and 3.5 SD of the protein, either way, in both replicates (recomputed)
[1] = compound: COC1=CC=C(C=C1)CN2C=CC3=C2C=C(C=C3)C(=O)NO
In short: (§1)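 Soluble protein was quantified by TMTpro 16plex LC-MS/MS after channel sums were equalised. It was obtained as the supernatant after 21,000xg for 90 min from pooled aliquots of K562 cells (2×10^6 cells/mL, 10 μM compound, 30 min) heated for 3 min across 48°C-58°C and extracted in PBS with 0.5% NP-40 at 4°C. Thermal stability values are relative to control samples and come from duplicates. They are given as log2 fold changes.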

filanesib = compound: CON(C)C(=O)N1N=C(c2cc(F)ccc2F)S[C@@]1(CCCN)c1ccccc1 [filanesib]
In short: as §1

zotarolimus = compound: CO[C@H]1C[C@@H]2CC[C@@H](C)[C@@](O)(O2)C(=O)C(=O)N2CCCC[C@H]2C(=O)O[C@H]([C@H](C)C[C@@H]2CC[C@H](n3cnnn3)[C@H](OC)C2)CC(=O)[C@H](C)/C=C(\C)[C@@H](O)[C@@H](OC)C(=O)[C@H](C)C[C@H](C)/C=C/C=C/C=C/1C [zotarolimus]
In short: as §1

idasanutlin = compound: COc1cc(C(=O)O)ccc1NC(=O)[C@@H]1N[C@@H](CC(C)(C)C)[C@](C#N)(c2ccc(Cl)cc2F)[C@H]1c1cccc(Cl)c1F [idasanutlin]
In short: as §1

alisertib = compound: COc1cc(Nc2ncc3c(n2)-c2ccc(Cl)cc2C(c2c(F)cccc2OC)=NC3)ccc1C(=O)O [alisertib]
In short: as §1

[2] = compound: COc1cc2nc(-c3cc(F)ccc3O)nc(N[C@@H]3CNC[C@H]3C(C)(C)O)c2cc1OC
In short: as §1

gefitinib = compound: COc1cc2ncnc(Nc3ccc(F)c(Cl)c3)c2cc1OCCCN1CCOCC1 [gefitinib]
In short: as §1

[3] = compound: COc1cccc2cc(-c3nc([C@H]4CC[C@H](C(=O)O)CC4)n4ncnc(N)c34)[nH]c12
In short: as §1

lapatinib = compound: CS(=O)(=O)CCNCc1ccc(-c2ccc3ncnc(Nc4ccc(OCc5cccc(F)c5)c(Cl)c4)c3c2)o1 [lapatinib]
In short: as §1

pictilisib = compound: CS(=O)(=O)N1CCN(Cc2cc3nc(-c4cccc5[nH]ncc45)nc(N4CCOCC4)c3s2)CC1 [pictilisib]
In short: as §1

[4] = compound: CS(=O)(=O)c1ccc(-c2cnc(N)c(C(=O)Nc3ccccc3)n2)cc1
In short: as §1

crizotinib = compound: C[C@@H](Oc1cc(-c2cnn(C3CCNCC3)c2)cnc1N)c1c(Cl)ccc(F)c1Cl [crizotinib]
In short: as §1

[5] = compound: C[C@@H]1COCCN1C2=NC(=NC(=C2)C3(CC3)S(=O)(=O)C)C4=C5C=CNC5=CC=C4
In short: as §1

[6] = compound: C[C@H](C1=CC=C(C=C1)C(=O)NC2=C3C=CNC3=NC=C2)N
In short: as §1

duvelisib = compound: C[C@H](Nc1ncnc2nc[nH]c12)c1cc2cccc(Cl)c2c(=O)n1-c1ccccc1 [duvelisib]
In short: as §1

gandotinib = compound: Cc1cc(Nc2cc(CN3CCOCC3)c3nc(C)c(Cc4ccc(Cl)cc4F)n3n2)n[nH]1 [gandotinib]
In short: as §1

tozasertib = compound: Cc1cc(Nc2cc(N3CCN(C)CC3)nc(Sc3ccc(NC(=O)C4CC4)cc3)n2)n[nH]1 [tozasertib]
In short: as §1

[7] = compound: Cc1cc(SCc2sc(-c3ccc(C(F)(F)F)cc3)nc2C)ccc1OCC(=O)O
In short: as §1

doramapimod = compound: Cc1ccc(-n2nc(C(C)(C)C)cc2NC(=O)Nc2ccc(OCCN3CCOCC3)c3ccccc23)cc1 [doramapimod]
In short: as §1

ispinesib = compound: Cc1ccc(C(=O)N(CCCN)[C@@H](c2nc3cc(Cl)ccc3c(=O)n2Cc2ccccc2)C(C)C)cc1 [ispinesib]
In short: as §1

Measured: log2 fold change

LAMP2 (UniProt P13473)
inactive: [1] -0.125 | filanesib -0.058 | zotarolimus -0.022 | idasanutlin -0.005 | alisertib -0.006 | [2] -0.012 | gefitinib 0.005 | [3] 0.084 | lapatinib -0.079 | pictilisib 0.046 | [4] 0.055 | crizotinib 0.043 | [5] 0.006 | [6] -0.051 | duvelisib 0.072 | gandotinib -0.104 | tozasertib 0.015 | [7] -0.062 | doramapimod -0.039 | ispinesib -0.001

MICU1 isoform 3 (UniProt Q9BPX6)
Sequence of UniProt Q9BPX6 (Q9BPX6 whole entry, looked up): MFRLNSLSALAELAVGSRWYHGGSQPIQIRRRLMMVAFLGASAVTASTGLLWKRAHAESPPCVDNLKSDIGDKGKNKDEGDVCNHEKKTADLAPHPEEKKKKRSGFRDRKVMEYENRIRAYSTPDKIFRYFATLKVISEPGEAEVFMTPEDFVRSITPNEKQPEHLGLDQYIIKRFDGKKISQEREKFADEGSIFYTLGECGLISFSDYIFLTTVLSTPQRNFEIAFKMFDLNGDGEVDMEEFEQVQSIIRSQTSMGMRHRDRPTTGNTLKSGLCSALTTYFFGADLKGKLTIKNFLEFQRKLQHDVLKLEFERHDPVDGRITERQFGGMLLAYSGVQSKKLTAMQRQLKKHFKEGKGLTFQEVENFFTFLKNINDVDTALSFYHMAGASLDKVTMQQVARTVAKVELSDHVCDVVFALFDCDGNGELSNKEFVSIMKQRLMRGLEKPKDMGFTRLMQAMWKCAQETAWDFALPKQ
active: [2] -0.278 | ispinesib -0.458
inactive: [1] -0.047 | filanesib -0.031 | zotarolimus -0.034 | idasanutlin 0.05 | alisertib -0.011 | gefitinib 0.02 | [3] -0.056 | lapatinib 0.019 | pictilisib -0.038 | [4] -0.024 | crizotinib -0.207 | [5] -0.101 | [6] 0.023 | duvelisib -0.04 | gandotinib -0.128 | tozasertib -0.102 | [7] 0.021 | doramapimod -0.011

KIF21A isoform 4 (UniProt Q7Z4S6)
inactive: [1] 0.014 | filanesib 0.028 | zotarolimus 0.051 | idasanutlin 0.07 | alisertib 0.051 | [2] 0.163 | gefitinib -0.028 | [3] -0.126 | lapatinib 0.001 | pictilisib 0.037 | [4] 0.092 | crizotinib -0.039 | [5] 0.027 | [6] 0.207 | duvelisib 0.055 | gandotinib -0.001 | tozasertib 0.021 | [7] 0.044 | doramapimod 0.047 | ispinesib -0.153

IMMT isoform 2 (UniProt Q16891)
Sequence of UniProt Q16891 (Q16891 whole entry, looked up): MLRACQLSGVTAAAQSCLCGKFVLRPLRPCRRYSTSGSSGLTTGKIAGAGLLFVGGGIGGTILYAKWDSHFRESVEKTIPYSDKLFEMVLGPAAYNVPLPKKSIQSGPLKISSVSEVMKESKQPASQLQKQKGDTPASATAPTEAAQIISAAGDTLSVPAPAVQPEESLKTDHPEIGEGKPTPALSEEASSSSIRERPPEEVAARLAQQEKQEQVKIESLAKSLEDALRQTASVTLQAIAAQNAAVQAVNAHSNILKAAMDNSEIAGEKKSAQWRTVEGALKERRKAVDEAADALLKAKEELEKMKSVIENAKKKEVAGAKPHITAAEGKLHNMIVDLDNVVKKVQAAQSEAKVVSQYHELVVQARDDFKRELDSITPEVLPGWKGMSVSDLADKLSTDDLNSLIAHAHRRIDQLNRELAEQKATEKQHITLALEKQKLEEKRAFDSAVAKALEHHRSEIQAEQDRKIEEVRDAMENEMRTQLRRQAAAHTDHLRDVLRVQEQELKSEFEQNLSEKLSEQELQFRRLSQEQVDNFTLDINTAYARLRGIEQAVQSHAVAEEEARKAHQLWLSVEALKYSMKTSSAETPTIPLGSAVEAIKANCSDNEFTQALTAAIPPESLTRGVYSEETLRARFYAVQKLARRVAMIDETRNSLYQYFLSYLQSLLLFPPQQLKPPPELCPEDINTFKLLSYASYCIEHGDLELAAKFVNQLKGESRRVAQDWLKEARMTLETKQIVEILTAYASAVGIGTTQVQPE
inactive: [1] 0.006 | filanesib -0.101 | zotarolimus -0.045 | idasanutlin 0.04 | alisertib -0.088 | [2] -0.25 | gefitinib -0.006 | [3] 0.017 | lapatinib -0.151 | pictilisib -0.238 | [4] -0.042 | crizotinib -0.152 | [5] 0.046 | [6] -0.115 | duvelisib -0.003 | gandotinib -0.075 | tozasertib -0.019 | [7] -0.087 | doramapimod -0.034 | ispinesib -0.031

MFSD5 isoform 2 (UniProt Q6N075)
inactive: [1] 0.037 | filanesib 0.018 | zotarolimus -0.149 | idasanutlin -0.058 | alisertib 0.011 | [2] -0.026 | gefitinib 0.039 | [3] 0.12 | lapatinib 0.045 | pictilisib 0.062 | [4] 0.069 | crizotinib -0.039 | [5] -0.04 | [6] -0.046 | duvelisib 0.112 | gandotinib -0.045 | tozasertib 0.144 | [7] -0.004 | doramapimod 0.004 | ispinesib 0.051

MAGEC2 (UniProt Q9UBF1)
Sequence of UniProt Q9UBF1 (Q9UBF1 whole entry, looked up): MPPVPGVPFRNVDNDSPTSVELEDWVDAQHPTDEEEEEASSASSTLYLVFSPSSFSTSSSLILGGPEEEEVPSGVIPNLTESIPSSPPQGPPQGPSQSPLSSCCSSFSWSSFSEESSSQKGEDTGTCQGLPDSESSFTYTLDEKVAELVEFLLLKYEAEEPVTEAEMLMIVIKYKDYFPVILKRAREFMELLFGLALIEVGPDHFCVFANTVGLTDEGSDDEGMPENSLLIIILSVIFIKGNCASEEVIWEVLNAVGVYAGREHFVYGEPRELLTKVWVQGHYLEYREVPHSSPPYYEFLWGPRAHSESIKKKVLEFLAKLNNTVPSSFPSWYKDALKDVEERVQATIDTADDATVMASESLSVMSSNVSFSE
inactive: [1] 0.018 | filanesib -0.032 | zotarolimus 0.039 | idasanutlin -0.045 | alisertib -0.044 | [2] 0.015 | gefitinib -0.018 | [3] -0.005 | lapatinib -0.004 | pictilisib 0.058 | [4] 0.008 | crizotinib 0.049 | [5] 0.009 | [6] 0.081 | duvelisib 0.043 | gandotinib 0.055 | tozasertib 0.107 | [7] -0.036 | doramapimod -0.036 | ispinesib -0.012

KPNB1 (UniProt Q14974)
inactive: [1] 0.033 | filanesib -0.024 | zotarolimus 0.052 | idasanutlin -0.048 | alisertib -0.07 | [2] -0.065 | gefitinib -0.063 | [3] -0.076 | lapatinib -0.001 | pictilisib -0.032 | [4] -0.027 | crizotinib -0.201 | [5] -0.038 | [6] 0.047 | duvelisib -0.045 | gandotinib -0.09 | tozasertib 0.094 | [7] 0.083 | doramapimod 0.026 | ispinesib -0.225

IPO7 (UniProt O95373)
Sequence of UniProt O95373 (O95373 whole entry, looked up): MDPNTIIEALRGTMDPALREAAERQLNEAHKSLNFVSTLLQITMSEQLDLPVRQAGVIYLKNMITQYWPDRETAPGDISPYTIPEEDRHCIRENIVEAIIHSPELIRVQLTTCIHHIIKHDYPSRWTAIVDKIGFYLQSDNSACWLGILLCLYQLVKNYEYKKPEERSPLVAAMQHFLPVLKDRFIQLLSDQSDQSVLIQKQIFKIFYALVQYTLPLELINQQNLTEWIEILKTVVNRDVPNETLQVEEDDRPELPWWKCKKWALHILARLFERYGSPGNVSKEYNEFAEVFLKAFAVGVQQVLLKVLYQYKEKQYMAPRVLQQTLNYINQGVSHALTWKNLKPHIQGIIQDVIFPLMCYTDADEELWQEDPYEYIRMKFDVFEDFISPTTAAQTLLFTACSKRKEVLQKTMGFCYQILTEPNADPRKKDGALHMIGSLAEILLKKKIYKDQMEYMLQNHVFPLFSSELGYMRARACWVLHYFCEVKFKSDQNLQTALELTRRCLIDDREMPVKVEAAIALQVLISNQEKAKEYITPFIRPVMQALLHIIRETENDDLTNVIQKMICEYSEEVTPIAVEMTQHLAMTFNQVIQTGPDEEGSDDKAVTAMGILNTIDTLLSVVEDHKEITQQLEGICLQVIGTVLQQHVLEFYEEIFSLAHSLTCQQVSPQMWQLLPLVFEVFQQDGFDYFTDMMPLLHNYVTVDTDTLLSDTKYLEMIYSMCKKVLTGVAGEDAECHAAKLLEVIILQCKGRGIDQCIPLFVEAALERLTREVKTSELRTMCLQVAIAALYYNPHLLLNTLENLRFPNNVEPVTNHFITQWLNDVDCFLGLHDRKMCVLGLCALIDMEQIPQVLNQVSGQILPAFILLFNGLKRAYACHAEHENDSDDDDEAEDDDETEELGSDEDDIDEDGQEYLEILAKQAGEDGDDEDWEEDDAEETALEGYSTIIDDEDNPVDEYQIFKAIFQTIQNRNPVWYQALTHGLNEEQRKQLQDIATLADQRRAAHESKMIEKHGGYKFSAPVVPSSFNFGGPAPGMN
inactive: [1] 0.053 | filanesib -0.094 | zotarolimus 0.014 | idasanutlin -0.103 | alisertib -0.087 | [2] -0.111 | gefitinib 0 | [3] -0.014 | lapatinib -0.008 | pictilisib -0.006 | [4] -0.011 | crizotinib -0.138 | [5] 0.042 | [6] -0.07 | duvelisib 0.029 | gandotinib -0.185 | tozasertib 0.102 | [7] 0.073 | doramapimod -0.054 | ispinesib -0.077

KPNA4 (UniProt O00629)
inactive: [1] 0.017 | filanesib -0.028 | zotarolimus 0.015 | idasanutlin -0.068 | alisertib -0.026 | [2] -0.091 | gefitinib 0.041 | [3] 0.044 | lapatinib -0.017 | pictilisib -0.025 | [4] 0.004 | crizotinib -0.003 | [5] 0.024 | [6] -0.073 | duvelisib 0.03 | gandotinib -0.032 | tozasertib -0.014 | [7] 0.014 | doramapimod -0.046 | ispinesib 0.037

MCL1 (UniProt Q07820)
Sequence of UniProt Q07820 (Q07820 whole entry, looked up): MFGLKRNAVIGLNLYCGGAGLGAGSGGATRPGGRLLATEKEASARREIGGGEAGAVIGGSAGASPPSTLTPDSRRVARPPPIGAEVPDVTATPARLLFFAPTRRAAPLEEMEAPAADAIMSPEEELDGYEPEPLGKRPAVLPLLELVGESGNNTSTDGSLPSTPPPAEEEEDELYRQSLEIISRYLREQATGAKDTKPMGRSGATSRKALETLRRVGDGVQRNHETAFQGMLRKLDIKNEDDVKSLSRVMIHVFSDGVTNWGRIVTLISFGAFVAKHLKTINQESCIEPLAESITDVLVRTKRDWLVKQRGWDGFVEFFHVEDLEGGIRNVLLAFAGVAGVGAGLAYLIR
active: [2] -0.442
inactive: [1] -0.092 | filanesib 0.029 | zotarolimus 0.093 | idasanutlin 0.145 | alisertib -0.12 | gefitinib -0.18 | [3] 0.055 | lapatinib -0.249 | pictilisib -0.026 | [4] -0.079 | crizotinib 0.043 | [5] -0.158 | [6] -0.006 | duvelisib 0.052 | gandotinib 0.042 | tozasertib -0.056 | [7] 0.01 | doramapimod 0.109 | ispinesib -0.441

LMF2 (UniProt Q9BU23)
inactive: [1] -0.041 | filanesib -0.011 | zotarolimus -0.027 | idasanutlin -0.02 | alisertib -0.025 | [2] -0.014 | gefitinib 0.013 | [3] -0.021 | lapatinib 0.062 | pictilisib -0.095 | [4] 0.039 | crizotinib 0.016 | [5] -0.05 | [6] 0.053 | duvelisib 0.002 | gandotinib 0.023 | tozasertib 0.088 | [7] 0.023 | doramapimod 0.046 | ispinesib -0.075

KLHDC4 (UniProt Q8TBB5)
inactive: [1] -0.045 | zotarolimus 0.044 | idasanutlin 0.199 | alisertib -0.023 | [2] 0.076 | gefitinib 0.03 | [3] 0.1 | lapatinib -0.026 | pictilisib 0.029 | [4] 0.093 | crizotinib 0.157 | [5] -0.07 | [6] 0.111 | duvelisib -0.091 | gandotinib 0.041 | tozasertib 0.025 | [7] 0.039 | doramapimod 0.069 | ispinesib 0
active: filanesib 0.435

LNPEP (UniProt Q9UIQ6)
Sequence of UniProt Q9UIQ6 (Q9UIQ6 whole entry, looked up): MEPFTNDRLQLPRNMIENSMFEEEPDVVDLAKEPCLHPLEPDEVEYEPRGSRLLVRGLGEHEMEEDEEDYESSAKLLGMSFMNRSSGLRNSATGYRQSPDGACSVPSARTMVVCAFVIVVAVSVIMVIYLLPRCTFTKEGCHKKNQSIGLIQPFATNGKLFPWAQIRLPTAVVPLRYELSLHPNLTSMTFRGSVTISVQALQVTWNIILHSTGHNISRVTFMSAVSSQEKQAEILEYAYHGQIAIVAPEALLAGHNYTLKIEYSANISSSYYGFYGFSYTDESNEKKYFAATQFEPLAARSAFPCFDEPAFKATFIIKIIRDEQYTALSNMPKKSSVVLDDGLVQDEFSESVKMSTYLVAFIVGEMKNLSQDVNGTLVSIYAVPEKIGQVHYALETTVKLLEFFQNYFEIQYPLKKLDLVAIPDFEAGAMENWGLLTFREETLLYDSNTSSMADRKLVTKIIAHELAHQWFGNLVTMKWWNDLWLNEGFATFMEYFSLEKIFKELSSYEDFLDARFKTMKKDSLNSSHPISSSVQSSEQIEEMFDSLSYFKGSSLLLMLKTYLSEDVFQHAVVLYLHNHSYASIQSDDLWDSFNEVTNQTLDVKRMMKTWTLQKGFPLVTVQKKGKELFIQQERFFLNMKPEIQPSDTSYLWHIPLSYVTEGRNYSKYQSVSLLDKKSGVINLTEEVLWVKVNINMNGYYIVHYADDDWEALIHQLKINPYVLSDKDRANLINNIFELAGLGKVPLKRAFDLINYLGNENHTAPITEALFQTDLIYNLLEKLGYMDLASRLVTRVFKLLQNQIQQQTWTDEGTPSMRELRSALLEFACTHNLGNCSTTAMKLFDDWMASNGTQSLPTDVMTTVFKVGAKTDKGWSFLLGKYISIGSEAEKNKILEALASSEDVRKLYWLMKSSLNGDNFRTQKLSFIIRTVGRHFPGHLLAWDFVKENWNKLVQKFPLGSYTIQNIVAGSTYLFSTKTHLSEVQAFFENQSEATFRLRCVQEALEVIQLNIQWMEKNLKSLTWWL
inactive: [1] 0.001 | filanesib -0.014 | zotarolimus -0.03 | idasanutlin -0.014 | alisertib -0.01 | [2] 0.016 | gefitinib 0.01 | [3] 0.058 | lapatinib 0.003 | pictilisib 0.04 | [4] 0.028 | crizotinib 0.015 | [5] 0.023 | [6] -0.053 | duvelisib 0.053 | gandotinib 0.028 | tozasertib -0.023 | [7] -0.008 | doramapimod -0.013 | ispinesib -0.039

KIAA1324L (UniProt A8MWY0)
Sequence of UniProt A8MWY0 (A8MWY0 whole entry, looked up): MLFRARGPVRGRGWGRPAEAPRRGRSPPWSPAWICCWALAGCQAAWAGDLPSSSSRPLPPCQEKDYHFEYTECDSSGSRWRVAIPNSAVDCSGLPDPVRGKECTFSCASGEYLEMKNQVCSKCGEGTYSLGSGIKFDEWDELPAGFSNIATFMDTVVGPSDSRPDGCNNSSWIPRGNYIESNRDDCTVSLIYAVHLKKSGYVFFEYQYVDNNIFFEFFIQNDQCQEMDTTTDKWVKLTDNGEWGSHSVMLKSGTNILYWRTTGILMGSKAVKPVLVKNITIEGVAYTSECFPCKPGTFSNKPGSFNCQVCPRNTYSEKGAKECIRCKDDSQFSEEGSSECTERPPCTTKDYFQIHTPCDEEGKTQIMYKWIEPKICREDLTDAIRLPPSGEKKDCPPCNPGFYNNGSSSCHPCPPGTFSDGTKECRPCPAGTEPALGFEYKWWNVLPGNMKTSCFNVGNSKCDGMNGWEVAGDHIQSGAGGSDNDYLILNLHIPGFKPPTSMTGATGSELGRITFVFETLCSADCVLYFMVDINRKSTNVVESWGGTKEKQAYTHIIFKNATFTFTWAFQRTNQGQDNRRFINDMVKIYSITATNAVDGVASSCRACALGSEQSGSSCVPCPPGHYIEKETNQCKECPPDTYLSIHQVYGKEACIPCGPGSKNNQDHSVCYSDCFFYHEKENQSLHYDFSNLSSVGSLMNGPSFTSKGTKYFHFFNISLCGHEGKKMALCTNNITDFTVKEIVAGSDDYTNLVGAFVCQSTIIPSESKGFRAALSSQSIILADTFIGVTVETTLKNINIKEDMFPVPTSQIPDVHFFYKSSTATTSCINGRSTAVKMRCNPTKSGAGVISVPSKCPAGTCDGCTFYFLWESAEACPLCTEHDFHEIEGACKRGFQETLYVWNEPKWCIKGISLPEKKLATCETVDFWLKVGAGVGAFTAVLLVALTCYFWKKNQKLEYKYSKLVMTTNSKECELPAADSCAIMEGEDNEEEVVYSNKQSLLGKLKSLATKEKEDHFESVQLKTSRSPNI
inactive: [1] -0.03 | filanesib 0.091 | zotarolimus -0.09 | idasanutlin 0.07 | alisertib -0.013 | [2] 0.028 | gefitinib 0.109 | [3] 0.049 | lapatinib -0.026 | pictilisib 0.005 | [4] 0.081 | crizotinib -0.125 | [5] 0.06 | [6] 0.062 | duvelisib -0.027 | gandotinib 0.076 | tozasertib -0.036 | [7] -0.057 | doramapimod 0.051 | ispinesib -0.124

JMJD6 isoform 3 (UniProt Q6NYC1)
inactive: [1] -0.061 | filanesib -0.039 | zotarolimus 0.03 | idasanutlin 0.019 | alisertib 0.013 | [2] -0.088 | gefitinib 0.059 | [3] -0.021 | lapatinib -0.016 | pictilisib 0.039 | [4] -0.037 | crizotinib 0.046 | [5] 0.046 | [6] -0.034 | duvelisib 0.002 | gandotinib -0.147 | tozasertib 0.024 | [7] 0.029 | doramapimod 0.005 | ispinesib 0.039
